Values joined by “and” are separate entries in the source; they are usually repeats but may differ in a detail not shown here. Equal values may be shown once. About 2,400 (0.67%) of roughly 360,000 compounds were called active. Many of the other results were omitted from the sample, so actives are more common in it than they were. Unmarked numbers belong to inactive results.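 The calls were made as follows: active = inhibition above about 55% (limit read from the data); inconclusive = no clear call, values can overlap the other calls; inactive = the rest.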
Experiment: LAMP-1 surface exposure blockers, TALL-104 cells – cell-based, flow cytometry, MLPCN library, primary screen (AID 651702)
Settings: TALL-104 LAMP-1 surface exposure, at 10 µM, stronger effect = higher value, cells stimulated with thapsigargin and PMA

Row | SMILES | inhibition
1 | CC(C)Cn1c(N)c(C(=O)NCc2cccs2)c2nc3ccccc3nc21 | 59.6% (active)
2 | NC(=O)CCCC1=NS(=O)(=O)c2ccccc2N1 | -3.9%
3 | CC(=O)NCC(=O)N(Cc1ccco1)C1(C(=O)NC2CCCC2)CCCCC1 | 4.1%
4 | O=C(Nc1ccccc1)c1cccnc1Nc1ccccc1 | 99.9% (active)
5 | COc1cccc(CNc2nc(NCc3cccs3)nc3ccsc23)c1 | 21%
6 | NS(=O)(=O)c1ccc(-c2ccc(/C=C3\SC(=O)NC3=O)o2)cc1 | -14.3%
7 | COc1cc(/C=C2/C(=O)ON=C2C)ccc1OCc1ccccc1F | 60.6% (active)
8 | COc1ccc(CCNC(=O)COC(=O)c2cc(=O)c3ccccc3o2)cc1 | -2.7%
9 | Cc1nc(-c2ccc(Cl)cc2)sc1C1(C)CC(c2ccccc2F)=NO1 (stereo not given) | 5.5%
10 | CC(=O)C[C@@H]1OC[C@H](C)N1S(=O)(=O)c1ccc(C)cc1 | -6.7%
11 | Cn1c(C(=O)N2CCCC(C(=O)NCc3ccccc3)C2)cc2sccc21 (stereo not given) | -4.6%
12 | CCCCCn1nnnc1C1c2ccccc2C(=O)N1Cc1ccco1 (stereo not given) | -4%
13 | COc1ccc(-c2cc(NC=O)c3ncc(-c4ccccc4)n3c2)cc1OC | 81.8% (active)
14 | COc1ccc(CCNCc2c(-c3ccccc3)n(C)c3ccccc23)cc1 | 90.8% (active)
15 | Cn1c(=O)c2c(n(Cc3ccccc3)c1=O)NC(=O)C2CC(=O)N1CCc2ccccc2C1 (stereo not given) | 5.7%
16 | COc1ccc(-c2cn[nH]c2-c2ccc(OC)cc2)cc1 | 65.6% (active)
17 | OC(CN=c1sc2ccccc2n1CC(O)COc1ccccc1)COc1ccccc1 (stereo not given) | 91.1% (active)
18 | Cc1ccc(NC(=O)c2cc(-c3ccc(C)o3)nc3ccccc23)nc1 | 71.4% (active)
19 | COc1ccccc1CN1CCN(C(c2ccccc2)c2ccccc2)CC1 | 69.5% (active)
20 | COCCc1nn2c(=O)cc(COC(=O)c3cc(OC)c(OC)c(OC)c3)nc2s1 | -0.5%
21 | O=C(Nc1ccccc1)c1ccccc1Br | -1.5%
22 | CCOc1ccc(OCCSc2nc3ccccc3n2CC(=O)O)cc1 | -4.7%
23 | O=C(CN1C(=O)/C(=C\c2ccc(C(F)(F)F)cc2)Sc2ccccc21)NCc1ccco1 | -0.7%

Row | SMILES | inhibition
24 | Cc1ccc(S(=O)(=O)NCC(=O)NNC(=O)c2ccc(Br)cc2)cc1C | -1.3%
25 | CCOC(=O)C1(C)CCCN(C(=O)c2ccc(N(C)C)cc2)C1 (stereo not given) | -2.4%
26 | O=C(NC1=CC(=O)c2ccccc2C1=O)c1ccccc1 | 108% (active)
27 | CCc1ccccc1N(CC(=O)NCCSCc1ccco1)S(C)(=O)=O | -0.4%
28 | Cc1nc(SCC(=O)c2ccccc2)c([N+](=O)[O-])[nH]1 | 0.6%
29 | Cc1cccn2c(CNCC(C)Oc3cccnc3)c(C(=O)N3CCOCC3)nc12 (stereo not given) | -5%
30 | COc1ccccc1C(=O)NCCC(=O)NN1C(=O)NC2(CCCCC2)C1=O | 4%
31 | Cc1ccc(S(=O)(=O)NCCSC(C)(C)C)cc1 | 11%
32 | Cc1nn(CC(=O)NCCc2ccccc2)c(=O)c2cc3occc3n12 | -1.6%
33 | O=C(CSc1ccccc1)Nc1cc(Cl)ccc1Oc1ccccc1 | -1.8%
34 | CN(C)c1ccc(N/C=C/C(=O)C(F)(F)F)cc1 | 0.5%
35 | Cc1cccc(C)c1NC(=O)N1CC(C)OC(C)C1 (stereo not given) | -0.4%
36 | Brc1ccc2c(c1)[C@H]1OCC[C@H]1[C@@H](c1cccs1)N2 | 1%
37 | OC(COCC1COc2ccccc2O1)CN1CCN(c2ccc(F)cc2)CC1 (stereo not given) | -15.5%
38 | O=C(NCc1cccs1)c1ccc(Br)o1 | -0.6%
39 | CCC(=O)Nc1c(C)n[nH]c1C | -0.1%
40 | Oc1ccccc1-c1cc(-c2ccc(Cl)cc2)n[nH]1 | 92.9% (active)
41 | COc1cc(C(=O)NCc2nnc(SCC(=O)Nc3nc4ccc(C)cc4s3)o2)cc(OC)c1OC | -6.4%
42 | Brc1cc(Br)c(Oc2cc(Br)c(Br)cc2Br)cc1Br | 0.4%
43 | O=C(CNC(=O)N1CC(=O)Nc2ccccc21)Nc1ccc(Br)cc1F | 4.6%
44 | C=CCC[C@@H](CCCCC)OC(=O)/C=C/[C@@H](O)[C@H](O)C[C@H](O)CC=C | -9.1%
45 | CCCS(=O)(=O)N1CCC(CCOc2ccccc2)(C(=O)OCC)CC1 | -2.2%
46 | CS(=O)(=O)N(Cc1ccc(Cl)cc1)c1ccc(C(=O)NCCSCc2ccco2)cc1 | 95.2% (active)

Row | SMILES | inhibition
47 | OCCC1CN(Cc2cccn2-c2nccs2)CCN1CCc1ccccc1 (stereo not given) | 1.1%
48 | Cc1cc(C)cc(NC(=O)c2cccc(NC(=O)C3C4CC5OC(=O)C3C5C4)c2)c1 (stereo not given) | -3.6%
49 | O=C(COC(=O)/C=C/c1cccc(Cl)c1)NCc1cccs1 | 18.2%
50 | O=S(=O)(Nc1ccc2ccccc2c1)N1CCCCC1 | -2.7%
51 | COc1ccc(OCc2nnc3n2N=C(c2ccccc2)C(CC(=O)O)S3)cc1 (stereo not given) | 32.9%
52 | CCc1oc(-c2ccc(OC)cc2)c(C(=O)OCCCCCO)c1C(C)OCCO (stereo not given) | 3.7%
53 | O=C(NCCc1c[nH]c2ccccc12)C1CCN(Cc2ccc(Br)cc2)CC1 | 77% (active)
54 | Cc1ccc(S(=O)(=O)N2CCC(=O)N([C@H](COCc3ccccc3)C(C)C)CC2)cc1 | -7.5%
55 | Cc1cnc(C(=O)OCC(=O)N2CCc3ccccc32)cn1 | 0.3%
56 | Cc1cc(F)ccc1NC(=O)C(C)n1c2ccccc2c2nc(=O)cc(C)n21 (stereo not given) | 0.1%
57 | CCc1cccc(C)c1NC(=S)N(CCCN1CCN(C)CC1)Cc1cccs1 | -1.6%
58 | COc1cccc(CN(C)CC(=O)NCc2ccccc2Cl)c1OC | -3.5%
59 | COc1ccccc1N1CCN(c2nc(C)cc(=O)[nH]2)CC1 | 0.2%
60 | Cc1ccc(NC(=S)N2CCCC(c3ccccc3)=N2)cc1 | 2.5%
61 | COc1ccccc1NS(=O)(=O)c1ccc(C)c(C(=O)NCC(c2ccco2)N(C)C)c1 (stereo not given) | 3.6%
62 | CC(C)CCN1NC2(CCC(C)CC2)NC1=S (stereo not given) | -6.9%
63 | COc1cc(NC(=O)C2CC(c3ccccc3O)=NO2)c(OC)cc1Cl (stereo not given) | -9.5%
64 | CN(C(=O)c1cccc(NC(=O)Cc2ccc(NC(=O)C3CCCN(C(=O)C4CCCC4)C3)cc2)c1)C1CCC1 (stereo not given) | -0.4%
65 | Cc1nnc(SCC(=O)N2c3ccccc3C(C)(c3ccc(Cl)cc3)CC2(C)C)s1 (stereo not given) | -0.3%
66 | COc1ccc(CC(N)c2csc(NC(=O)NC(c3ccccc3)c3ccccc3)n2)cc1 (stereo not given) | 11.2%
67 | COc1ccc(NC(=O)C(c2ccncc2)n2c(=O)c(-c3cc4ccccc4[nH]3)nc3ccccc32)cc1 (stereo not given) | 19.8%
68 | COc1ccc2[nH]c(=O)c(C3c4cc(OC)c(OC)cc4CCN3C(=O)c3ccco3)cc2c1 (stereo not given) | -2.2%
69 | C=CCn1c(SCc2csc(C)n2)nc2scc(-c3ccc(C)o3)c2c1=O | 62.3% (active)

Row | SMILES | inhibition
70 | CC(=O)Nc1ccc(NC(=O)CN2CCCC(C)C2)c(Cl)c1 (stereo not given) | 1.3%
71 | CCCCCCCCN1C(=O)[C@H](CC(=O)NCc2cccc3ccccc23)C[C@@]2(C(=O)OC)CCCCC=C12 | 5.4%
72 | CCN1CCN(CCNC(=O)c2ccc(/C=C3/Sc4ccccc4N(Cc4cccc(C)c4)C3=O)cc2)CC1 | 86.2% (active)
73 | Cc1cc(C)cc(NC(=O)NC2CCN(CC(=O)Nc3cccc(Cl)c3C)CC2)c1 | 9.3%
74 | CCc1sc(C(=O)N2CCN(CC(=O)Nc3cccc(F)c3)CC2)cc1C | -5.4%
75 | CCOC(=O)C1CCN(C(=O)CN2C(=O)c3cccnc3Oc3ccc(C)cc32)CC1 | -4.5%
76 | Cc1ccccc1CN1C[C@@H]2C[C@@H](c3ccc4nsnc4c3)N3CCC[C@@]23C1=O | -2.3%
77 | CN1C(=O)/C(=C\c2ccc(-c3ccccc3)o2)SC1=S | 66.7% (active)
78 | O=S(=O)(NCC1CC1)c1ccc(F)c(Cl)c1 | -8.8%
79 | COc1cccc(Nc2ncccc2C(=O)O)c1 | -1.7%
80 | O=C(Cn1c[n+](CC(=O)c2ccc([N+](=O)[O-])cc2)cn1)c1ccc([N+](=O)[O-])cc1 | 0.3% and 0%
81 | C=CCn1c(SCc2ccc(Cl)c(Cl)c2)nnc1C(CO)NC(=O)c1ccc(OC)cc1 (stereo not given) | 0.1%
82 | CSc1nc2nc(-c3cccc(C(F)(F)F)c3)ccn2n1 | -1.7%
83 | Cc1ccccc1NC(=S)N(CCCN1CCOCC1)Cc1cccs1 | 5.8%
84 | COCCNc1nc(Nc2ccccc2Cl)c2sc(-c3ccccc3)cc2n1 | 47.2%
85 | COc1ccc(-c2[nH]ncc2CN(C)Cc2c(C)n[nH]c2C)c(OC)c1 | -1.2%
86 | CCOC(=O)[C@H]1[C@H]2COc3cc(OC)ccc3[C@@H]2N2C(=O)N(c3ccc(Br)cc3)C(=O)[C@@]12C | -15.5%
87 | Cc1ccc(S(=O)(=O)NC(C(=O)N2CCOCCOCCOCCOCC2)c2ccccc2)cc1 (stereo not given) | -7%
88 | COc1ccc(C2OC(CCc3ccccc3)Cc3[nH]c(=S)[nH]c(=O)c32)cc1 (stereo not given) | -3%
89 | COC(=O)C1=C(C(=O)OC)C(c2cc([N+](=O)[O-])ccc2O)c2sc(=O)[nH]c2S1 (stereo not given) | 7.4%
90 | Cc1c(CN2CCC(CO)(CCOc3ccccc3)CC2)[nH]c2ccc(Cl)cc12 | 64.1% (active)
